Compounds without any hit were thinned out: in the full panel of roughly 83,000, 20% have a hit.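 How to read the values: 0–100, growth inhibition (40 = 60% inhibited); 0, no net growth; -100 to 0, cell death (-40 = 40% of starting cells died; -100 = all dead).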 A number with no mark means an inactive call. Activity calls are given as the source filed them. Rule for the calls: active = growth percent below 10; inactive = the rest.

In one assay the test system is NCI-H23 lung. The experiment in a line: NCI-60 one-dose screen, 48 h (100 = growth as untreated, 0 = no growth, -100 = all killed). The settings on record: 10 µM unless noted.
For `COc1ccc(-c2nnc(SCC(=O)Nc3ccc(C(=O)/C=C/c4cc(OC)c(OC)c(OC)c4)cc3)n2-c2ccccc2)cc1OC`, the growth was -66.5% [100 µM] (active).
`COc1ccc2cn3c4ccc(O)cc4[nH]c(=O)c3c2c1`: the growth was 25.3%.
Consider `COc1ccc(/C=N/c2cc(C(C)(C)C)nn2-c2ccccc2)cc1`, for which the growth was 106%.
For `CCCCCCCCCCC1OC(C)CC(C)O1` (stereo not given), the growth is 100%.
Turning to `S=C(N/N=C/c1cc(Cl)cc(Cl)c1)NC12CC3CC(CC(C3)C1)C2`, the growth is 97.8%.
On the same count and under the same terms, next, `CCOC1=C(Cl)C(=O)C(OCC)=C(Cl)C1=O`: 107%; `COC(=O)/C=C1/CCCCC1(C)C(=O)OC` (stereo not given): 109%.
On the same count and under the same terms, then `CCCCCCCCCCC(C[N+](C)(C)C/C=C/c1ccccc1)C(O)c1ccccc1` (stereo not given), with 7.14% (active); and `C=CC1CN2CCC1CC2C(O)c1ccnc2ccc(OC)cc12` (stereo not given), with 98.3%.
On the same count and under the same terms, then `CC(=O)c1ccc2c(c1)c1ccccc1n2C`, with 94.1%; and `CC(=O)Nc1nc(C)c(C(=O)NNS(=O)(=O)c2ccccc2)s1`, with 109%; and `Cc1cc2cn3c4ccc(O)cc4nc(N)c3c2cc1C`, with 26.8%.
`COc1cc(-c2nn(-c3ccc(NC(=O)Nc4ccc(Cl)c(Cl)c4)cc3)cc2-c2ccncc2)ccc1Cl`: the growth is 22.9%.
As to `CCOC(=O)c1sc(NS(=O)(=O)c2ccccc2)nc1C`, the growth was 109%.
With `Clc1ccc(I)c2ccccc12`, the growth is 106%.
Take `N#Cc1c2cccnc2c2nnc3cc(Cl)c(Cl)cc3n12`: the growth is -20.2% (active).
On to `COc1ccc(C(=O)NCCNc2nccc(-c3c(-c4ccc(F)cc4)nc4sccn34)n2)cc1`, for which the growth was 70.7%.
On the same count and under the same terms, then `CC(O)CN(CC(C)O)N(CC(C)O)CC(C)O` (stereo not given), with 108%; and `O=C(Nc1ccc(-n2cc(-c3ccncc3)c(-c3ccc(Cl)c(O)c3)n2)cc1)c1cc(C(F)(F)F)cc(C(F)(F)F)c1`, with 63.8%; and `COc1cc(-c2nn(-c3ccc(NC(=O)c4cc(Cl)cc(Cl)c4)cc3)cc2-c2ccncc2)ccc1Cl`, with 88%.
Consider `CCCCCCC(C)N(CC(C)(C)O)C(=O)c1ccc([N+](=O)[O-])cc1` (stereo not given), for which the growth was 99.2%.
The same measure, in the same setting: then `COc1cc(-c2nn(-c3ccc(NC(=O)c4ccc(Cl)c(Cl)c4)cc3)cc2-c2ccncc2)ccc1Cl`, with 77.8%; and `COC(=O)[C@@H]1[C@H](O)[C@H](C)[C@H](O)[C@H](C)/C=C\C=C(C)C(=O)Nc2c(C)c(OC(C)=O)c3c(c2O)C(=O)C(C)=C2OCOC(=C23)C(C)=C[C@@](C)(O)[C@H](O)[C@@H](C)[C@H]1OC(C)=O`, with 109%; and `C/C(=C\c1ccc2ccccc2c1)[N+](=O)[O-]`, with 74.6%.
The same measure, in the same setting: then `Cc1cc2cn3c4ccc(O)cc4[nH]c(=O)c3c2cc1C`, with 25.3%; and `COc1ccc(C(=O)N2N=C(c3ccc(Br)cc3)CC2c2cn(-c3ccccc3)nc2-c2ccccc2)cc1` (stereo not given), with 42.4%.
`O=CN/N=C/c1ccc(Cl)c([N+](=O)[O-])c1`: the growth is 26.5%.
Take `O=C1CCNC1`: the growth is 111%.
In the case of `O=c1[nH]c2cc(O)ccc2n2cc3c(F)cccc3c12`, the growth was 39.6%.
Still for that read-out and setting: next, `O=C(CCC(=O)N(CCO)CCO)N(CCO)CCO`: 108%.
For `O=C(CCl)NC1c2ccccc2Oc2ccccc21`, the growth was 70.4%.
Still for that read-out and setting: then `CC(=O)N1CCN(CCNC(=O)n2cc(-c3ccncc3)c(-c3cc(O)cc(Cl)c3)n2)CC1`, with 99.7%; and `CC(C)OCC1CO1` (stereo not given), with 110%.
The same measure, in the same setting: then `Oc1ccc(Br)cc1/C=N/NC(=S)NC12CC3CC(CC(C3)C1)C2`, with 1.36% (active); and `CC(=O)N1CCN(CCNC(=O)n2cc(-c3ccncc3)c(-c3ccc(O)c(Cl)c3)n2)CC1`, with 109%; and `CCOC(=O)/C(C#N)=C(/CC)OCC`, with 110%.
As to `O=C1Nc2c(c(=O)n(-c3ccccc3)c3ccccc23)C(c2ccc(Cl)cc2)N1` (stereo not given), the growth is 90.4%.
`N=C(c1ccccc1)N(Cc1ccccc1)Cc1ccccc1`: the growth is 92.9%.
Turning to `COc1cccc(NC(=O)NCCNc2nccc(-c3c(-c4ccc(F)cc4)nc4sccn34)n2)c1`, the growth was 89.9%.
The same measure, in the same setting: then `Cc1ccc(NC(=O)CCl)cc1Cl`, with 89.2%.

The test system of a further assay is NCI-H226 lung. The description is as above. The conditions noted are these: 10 µM unless noted.
For `COc1ccc(-c2nnc(SCC(=O)Nc3ccc(C(=O)/C=C/c4cc(OC)c(OC)c(OC)c4)cc3)n2-c2ccccc2)cc1OC`, the growth was -15% [100 µM] (active).
Still for that read-out and setting: next, `COc1ccc2cn3c4ccc(O)cc4[nH]c(=O)c3c2c1`: 54.7%; `COc1ccc(/C=N/c2cc(C(C)(C)C)nn2-c2ccccc2)cc1`: 89%.
As for `CCCCCCCCCCC1OC(C)CC(C)O1` (stereo not given), the growth was 102%.
Same read-out and setting: then `S=C(N/N=C/c1cc(Cl)cc(Cl)c1)NC12CC3CC(CC(C3)C1)C2`, with 79.6%; and `CCOC1=C(Cl)C(=O)C(OCC)=C(Cl)C1=O`, with 103%.
On the same count and under the same terms, next, `COC(=O)/C=C1/CCCCC1(C)C(=O)OC` (stereo not given): 102%.
Same read-out and setting: then `CCCCCCCCCCC(C[N+](C)(C)C/C=C/c1ccccc1)C(O)c1ccccc1` (stereo not given), with 29%; and `C=CC1CN2CCC1CC2C(O)c1ccnc2ccc(OC)cc12` (stereo not given), with 91.9%.
Take `CC(=O)c1ccc2c(c1)c1ccccc1n2C`: the growth was 84.2%.
Still for that read-out and setting: then `CC(=O)Nc1nc(C)c(C(=O)NNS(=O)(=O)c2ccccc2)s1`, with 112%; and `Cc1cc2cn3c4ccc(O)cc4nc(N)c3c2cc1C`, with 45.9%.
Same read-out and setting: then `COc1cc(-c2nn(-c3ccc(NC(=O)Nc4ccc(Cl)c(Cl)c4)cc3)cc2-c2ccncc2)ccc1Cl`, with 52.6%; and `CCOC(=O)c1sc(NS(=O)(=O)c2ccccc2)nc1C`, with 106%; and `Clc1ccc(I)c2ccccc12`, with 103%.
Regarding `N#Cc1c2cccnc2c2nnc3cc(Cl)c(Cl)cc3n12`, the growth is 79.6%.
Turning to `COc1ccc(C(=O)NCCNc2nccc(-c3c(-c4ccc(F)cc4)nc4sccn34)n2)cc1`, the growth was 54.8%.
The same measure, in the same setting: next, `CC(O)CN(CC(C)O)N(CC(C)O)CC(C)O` (stereo not given): 97.5%; `O=C(Nc1ccc(-n2cc(-c3ccncc3)c(-c3ccc(Cl)c(O)c3)n2)cc1)c1cc(C(F)(F)F)cc(C(F)(F)F)c1`: 94.3%; `COc1cc(-c2nn(-c3ccc(NC(=O)c4cc(Cl)cc(Cl)c4)cc3)cc2-c2ccncc2)ccc1Cl`: 107%.
Take `CCCCCCC(C)N(CC(C)(C)O)C(=O)c1ccc([N+](=O)[O-])cc1` (stereo not given): the growth was 95.2%.
Still for that read-out and setting: then `COc1cc(-c2nn(-c3ccc(NC(=O)c4ccc(Cl)c(Cl)c4)cc3)cc2-c2ccncc2)ccc1Cl`, with 88.3%; and `COC(=O)[C@@H]1[C@H](O)[C@H](C)[C@H](O)[C@H](C)/C=C\C=C(C)C(=O)Nc2c(C)c(OC(C)=O)c3c(c2O)C(=O)C(C)=C2OCOC(=C23)C(C)=C[C@@](C)(O)[C@H](O)[C@@H](C)[C@H]1OC(C)=O`, with 104%; and `C/C(=C\c1ccc2ccccc2c1)[N+](=O)[O-]`, with 67%.
The same measure, in the same setting: next, `Cc1cc2cn3c4ccc(O)cc4[nH]c(=O)c3c2cc1C`: 54.3%; `COc1ccc(C(=O)N2N=C(c3ccc(Br)cc3)CC2c2cn(-c3ccccc3)nc2-c2ccccc2)cc1` (stereo not given): 88.9%; `O=CN/N=C/c1ccc(Cl)c([N+](=O)[O-])c1`: 35.4%.
The same measure, in the same setting: next, `O=C1CCNC1`: 103%; `O=c1[nH]c2cc(O)ccc2n2cc3c(F)cccc3c12`: 60.8%; `O=C(CCC(=O)N(CCO)CCO)N(CCO)CCO`: 105%.
With `O=C(CCl)NC1c2ccccc2Oc2ccccc21`, the growth is 98.1%.
On the same count and under the same terms, next, `CC(=O)N1CCN(CCNC(=O)n2cc(-c3ccncc3)c(-c3cc(O)cc(Cl)c3)n2)CC1`: 102%.
As to `CC(C)OCC1CO1` (stereo not given), the growth was 101%.
For the molecule `Oc1ccc(Br)cc1/C=N/NC(=S)NC12CC3CC(CC(C3)C1)C2`, the growth was 31.5%.
On to `CC(=O)N1CCN(CCNC(=O)n2cc(-c3ccncc3)c(-c3ccc(O)c(Cl)c3)n2)CC1`, for which the growth is 112%.
Regarding `CCOC(=O)/C(C#N)=C(/CC)OCC`, the growth was 102%.
On to `O=C1Nc2c(c(=O)n(-c3ccccc3)c3ccccc23)C(c2ccc(Cl)cc2)N1` (stereo not given), for which the growth is 99.2%.
The same measure, in the same setting: then `N=C(c1ccccc1)N(Cc1ccccc1)Cc1ccccc1`, with 104%.
The same measure, in the same setting: next, `COc1cccc(NC(=O)NCCNc2nccc(-c3c(-c4ccc(F)cc4)nc4sccn34)n2)c1`: 85.9%; `Cc1ccc(NC(=O)CCl)cc1Cl`: 103%.

The values above are taken from PubChem BioAssay (NCI).
